# From PubChem BioAssay (NCATS)
# Inconclusive results are not listed. Unmarked numbers belong to inactive results. The source made the active and inactive calls. The call rests on the fitted dose curve; in most records, active means well fitted cell-killing curve with a large enough effect; inconclusive means small, poorly fitted or top-dose-only effect, or effect the other way; inactive means flat fitted curve, though single readings scatter.
# System: Hek293T
# Assay: Primary qHTS to identify gynecologic anti-cancer compounds using libraries of approved drugs and bioactive compounds (AID 1345084); further: nearly all actives have a fitted effect of over 55% in size
# Settings: Gynecologic cancer cell panel viability, ATPlite luminescence, 48 h, control line for the selectivity index; series mostly up to 57.5 µM; activity change, negative = cytotoxicity: at the top concentration
# Procedure, shortened: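 48 h compound exposure at 37 C, 5% CO2; five-point qHTS. ATPlite luminescence readout of cell ATP.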
# On the % scale 0 is the no-effect control and ±100 the full control effect; potency means the concentration at half of the fitted maximal effect.
SMILES,"activity change, negative = cytotoxicity [%]",Potency
Cc1cc(N)c2cc(NC(=O)Nc3ccc4nc(C)cc(N)c4c3)ccc2n1,-9.88,
C[n+]1c2cc(N)ccc2cc2ccc(N)cc21 (tested in a mixture with another compound),,10 µM (active)
Cc1c(C(C)C)c(=O)n(-c2ccccc2)n1C,-3.12,
N[C@H](Cc1c[nH]c2ccccc12)C(=O)O,-3.15,
O=C(Nc1ccc(Oc2ccc(Cl)cc2)c(Cl)c1)c1cc(I)cc(I)c1O,-6.79,
CCC(C(=O)OCCN(CC)CC)c1ccccc1 (centres undefined),3.91,
CCCN1CCCC[C@H]1C(=O)Nc1c(C)cccc1C,-2.99,
COc1cc(-c2ccc(=O)[nH]n2)ccc1OC(F)F,-4.9,
Oc1ccc(O)cc1,4.22,
CN1CCCC(CC2c3ccccc3Sc3ccccc32)C1 (centres undefined),-1.98,
OC[C@H]1O[C@@H](n2cnc3c(=S)nc[nH]c32)[C@H](O)[C@@H]1O,,10 µM (active)
CC(C)(C)CC(C)(C)c1ccc(OCCOCC[N+](C)(C)Cc2ccccc2)cc1,-17.4,
CO/N=C1\CN(c2nc3c(cc2F)c(=O)c(C(=O)O)cn3C2CC2)CC1CN (centres undefined),-4.39,
C/C=C(/C(=C/C)c1ccc(O)cc1)c1ccc(O)cc1,3.75,
CCCSS/C(CCO)=C(\C)N(C=O)Cc1cnc(C)nc1N,-9.47,
CC(=O)Oc1ccc(C(c2ccc(OC(C)=O)cc2)c2ccccn2)cc1,1.13,
Cc1ccc(O)c2ncccc12,1.55,
Cc1c(C)n(CCN(C)C)c2ccc(C(=O)OCCN(C)C)cc12,8.9,
CC1=C(C(=O)O)N2C(=O)[C@@H](NC(=O)[C@H](N)c3ccc(O)cc3)[C@H]2SC1,12,
